The text below walks through data of PubChem BioAssay.

Calls of active or inactive are those of the source.

A short description of assay [1]: optical density shifts of acrAB sulA E. coli – strain DRC41, OD650, 48 h, E. coli filamentation inducer project, primary screen (AID 1152).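 Note: E. coli MC1000 strain DRC41 lacking acrAB efflux pump and sulA.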 As to conditions: higher = more signal, called active from +8 up or from −8 down.
Assay [2] can be described thus: probe aLefty1 binding on compound microarray – biochemical, small-molecule microarray, 635/667 nm fluorescence, primary screen (AID 1153).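 Note: score merges spot fluorescence with signal-to-noise ratio from the scanned slide images.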 As to conditions: higher = more signal.
Assay [3] in a line: plasmodial surface anion channel blockers, osmotic lysis – cell-based, P. falciparum Indochina, OD700, 1 h, primary screen (AID 1154). As to conditions: P. falciparum Indochina infected RBC osmotic lysis, higher = more signal, called active from +8 up or from −8 down.
The nature of assay [4]: plasmodial surface anion channel blockers, osmotic lysis – cell-based, P. falciparum Indochina, OD700, 2 h, primary screen (AID 1155).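 Note: lysis reports solute entry through the parasite surface anion channel PSAC.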 As to conditions: P. falciparum Indochina infected erythrocytes, higher = more signal, called active from +8 up or from −8 down.
Assay [5] can be described thus: changes in parasitized red cell lysis, either direction – P. falciparum Indochina, OD700, 3 h, PSAC antagonist project, primary screen (AID 1156). As to conditions: P. falciparum-infected erythrocytes, osmotic lysis, higher = more signal, called active from +8 up or from −8 down.
A short description of assay [6]: plasmodial surface anion channel blockers, osmotic lysis – cell-based, P. falciparum Indochina, OD700, 18 h, primary screen (AID 1157). As to conditions: P. falciparum Indochina infected erythrocytes, osmotic lysis OD700, 18 h; higher = more signal, called active from +8 up or from −8 down.
The nature of assay [7]: S6 kinase pathway phospho-S6 level changes – cell-based, A549, cytoblot, luminescence, serum-stimulated, primary screen (AID 1158).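 Note: serum-stimulated A549 lung adenocarcinoma cells; signal is phosphorylated S6 detected by cytoblot immunostaining with HRP secondary.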 As to conditions: 5 h, higher = more signal.
Assay [8] addresses NADPH oxidase 2 (Homo sapiens) (UniProt P04839). The assay can be described thus: compounds shifting NOX2 Amplex Red fluorescence – cell-based, HEK293-NOX2, PMA-stimulated, NOX inhibitor project, primary screen (AID 1159). Note: test concentration not given here. As to conditions: 45 min, higher = more signal, called active from +8 up or from −8 down.
The target of assay [9] is NADPH oxidase 4 (Homo sapiens) (UniProt Q9NPH5). The assay can be described thus: compounds shifting NOX4 Amplex Red fluorescence – cell-based, HEK293-NOX4, tetracycline-induced, NOX inhibitor project, primary screen (AID 1160). As to conditions: HEK293-NOX4, Amplex Red H2O2 fluorescence, 45 min; higher = more signal, called active from +8 up or from −8 down.
Chain of NADPH oxidase 4 (Homo sapiens) (Q9NPH5 whole entry, looked up): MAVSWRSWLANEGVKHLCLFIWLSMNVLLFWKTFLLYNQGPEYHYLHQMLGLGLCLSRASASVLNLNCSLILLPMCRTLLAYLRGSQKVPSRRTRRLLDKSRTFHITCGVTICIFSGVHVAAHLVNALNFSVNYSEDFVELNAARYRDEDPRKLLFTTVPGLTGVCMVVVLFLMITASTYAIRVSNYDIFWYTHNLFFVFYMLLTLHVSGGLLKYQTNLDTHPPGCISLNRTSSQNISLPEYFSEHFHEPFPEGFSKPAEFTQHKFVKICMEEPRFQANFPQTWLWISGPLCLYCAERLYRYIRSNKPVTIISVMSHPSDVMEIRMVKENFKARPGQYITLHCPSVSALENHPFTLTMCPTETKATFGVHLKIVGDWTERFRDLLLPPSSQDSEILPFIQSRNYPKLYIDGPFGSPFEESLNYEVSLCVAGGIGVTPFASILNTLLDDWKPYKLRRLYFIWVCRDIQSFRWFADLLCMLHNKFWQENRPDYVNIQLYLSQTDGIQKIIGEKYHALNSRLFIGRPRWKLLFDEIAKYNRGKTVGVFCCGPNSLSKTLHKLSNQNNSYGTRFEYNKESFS
Assay [10] concerns the target NADPH oxidase 5 (Homo sapiens) (UniProt Q96PH1). Put plainly: compounds shifting NOX5 Amplex Red fluorescence – cell-based, HEK293-NOX5, NOX inhibitor project, primary screen (AID 1161). As to conditions: HEK293-NOX5, ionomycin, 45 min, higher = more signal.

Chain of NADPH oxidase 2 (Homo sapiens) (P04839 whole entry, looked up): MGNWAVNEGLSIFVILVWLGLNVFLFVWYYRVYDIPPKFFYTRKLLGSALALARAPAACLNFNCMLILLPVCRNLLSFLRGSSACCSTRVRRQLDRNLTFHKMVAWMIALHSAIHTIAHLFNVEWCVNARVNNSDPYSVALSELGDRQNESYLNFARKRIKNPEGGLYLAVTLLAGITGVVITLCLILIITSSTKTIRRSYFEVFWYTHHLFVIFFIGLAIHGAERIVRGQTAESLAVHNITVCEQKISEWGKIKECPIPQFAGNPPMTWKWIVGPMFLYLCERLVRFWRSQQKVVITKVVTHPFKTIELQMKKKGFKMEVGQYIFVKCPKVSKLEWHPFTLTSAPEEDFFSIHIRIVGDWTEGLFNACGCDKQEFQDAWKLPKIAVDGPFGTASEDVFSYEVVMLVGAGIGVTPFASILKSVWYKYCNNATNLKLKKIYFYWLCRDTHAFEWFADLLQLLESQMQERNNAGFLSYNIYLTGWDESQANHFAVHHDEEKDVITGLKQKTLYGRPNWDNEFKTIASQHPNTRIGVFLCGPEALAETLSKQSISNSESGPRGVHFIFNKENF
Chain of NADPH oxidase 5 (Homo sapiens) (Q96PH1 whole entry, looked up): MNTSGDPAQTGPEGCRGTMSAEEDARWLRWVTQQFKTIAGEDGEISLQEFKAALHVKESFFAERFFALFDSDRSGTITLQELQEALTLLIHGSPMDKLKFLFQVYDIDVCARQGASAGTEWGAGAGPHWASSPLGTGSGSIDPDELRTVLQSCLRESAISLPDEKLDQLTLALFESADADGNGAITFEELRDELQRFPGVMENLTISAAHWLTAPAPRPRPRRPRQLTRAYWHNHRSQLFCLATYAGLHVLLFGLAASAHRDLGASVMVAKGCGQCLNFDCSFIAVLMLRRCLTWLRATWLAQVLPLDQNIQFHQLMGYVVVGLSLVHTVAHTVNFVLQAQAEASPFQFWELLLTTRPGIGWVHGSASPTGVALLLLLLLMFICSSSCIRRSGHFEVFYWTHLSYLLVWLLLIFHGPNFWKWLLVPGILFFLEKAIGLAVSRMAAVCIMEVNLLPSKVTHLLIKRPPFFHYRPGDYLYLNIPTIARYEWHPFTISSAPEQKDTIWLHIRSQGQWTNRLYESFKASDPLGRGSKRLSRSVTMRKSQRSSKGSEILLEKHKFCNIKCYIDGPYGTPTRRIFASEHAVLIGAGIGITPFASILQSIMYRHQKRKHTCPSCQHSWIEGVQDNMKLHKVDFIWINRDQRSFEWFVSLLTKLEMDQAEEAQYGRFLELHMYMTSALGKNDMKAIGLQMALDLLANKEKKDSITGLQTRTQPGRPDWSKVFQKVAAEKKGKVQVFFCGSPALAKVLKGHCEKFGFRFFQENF

Turning to `O=C1C2C=CC(C(O)C3CCCCC3)N(Nc3ccc([N+](=O)[O-])cc3)C2C(=O)N1c1ccccc1` (stereo not given), the z-score is -1.13 (inactive) in [1]; 21.3 (active) in [3]; 4.73 (inactive) in assay [4]; 4.92 (inactive) in assay [5]; 1.42 (inactive) in assay [6]; -0.185 in assay [7]. The z-score in [8] is -1.03 (inactive); in assay [9], -3.38 (inactive); in assay [10], -4.06. Also, the composite z-score in assay [2] is 0.455.
With `COCCCNC(=O)C1N=C(c2ccc(OCCCO)cc2)N(c2ccccc2)O1` (stereo not given), the z-score is 0.768 (inactive) in assay [1]; 18.4 (active) in [3]; 2.14 (inactive) in assay [4]; 0.669 (inactive) in [5]; 0.325 (inactive) in assay [6]; 0.147 in assay [7]. For the same compound, the z-score in [8] is -3.86 (inactive); in assay [9] it was -0.749 (inactive); in assay [10] it was -0.819. Also, the composite z-score in assay [2] was -0.265.
As for `CC(=O)NCCCC[C@@H]1NC(=O)[C@@H]2C[C@H](C(=O)NCCCCN(C)C)[C@H](c3cccc(OCCO)c3)N2C1=O`, the z-score in assay [1] was 0.522 (inactive); in [3] it was 0.628 (inactive); in assay [4] it was 0.0655 (inactive); in assay [5] it was -0.0825 (inactive); in [6], 0.105 (inactive); in assay [7], -0.326. The z-score in assay [8] was -0.0869 (inactive); in assay [9] it was -0.115 (inactive); in assay [10] it was -0.205. Besides, in [2], the composite z-score was -0.243.
As to `C=CCN(Cc1ccccc1)C(=O)C(c1cccs1)N(CCOCCO)C(=O)/C=C\C(=O)O` (stereo not given), the z-score in assay [1] is 2.73 (inactive); in assay [3], 2.39 (inactive); in [4], -0.398 (inactive); in assay [5], 0.213 (inactive); in assay [6], -0.281 (inactive); in [7] it was 3.21. The values for the z-score in assay [8], in assay [9] and in assay [10] were -0.00856 (inactive), -0.515 (inactive) and -0.659, respectively. Besides, the composite z-score in assay [2] is -0.191.
As for `COC(=O)[C@@]1(Cc2ccc(F)cc2)[C@H]2c3cc(C(=O)N(C)C)n(CC4CC4)c3C[C@H]2CN1C(=O)c1ccccc1`, the z-score in assay [1] is -0.98 (inactive); in assay [3], 3.33 (inactive); in assay [4] it was 1.15 (inactive); in assay [5], 1.07 (inactive); in assay [6] it was 1.4 (inactive); in [7] it was -0.884. Moreover, the z-score in assay [8] is -0.0955 (inactive); in assay [9], 0.281 (inactive); in assay [10], 0.873. The compound also registered a composite z-score in [2] of 2.06.
In the case of `COCCOC(=O)N1C(=O)[C@@]2(c3cc(C#CCCO)ccc31)[C@H](C(=O)N1CCN(c3ncccn3)CC1)[C@H]1C(=O)O[C@H](c3ccccc3)[C@H](c3ccccc3)N1[C@@H]2c1ccccc1OCCO`, the z-score in assay [1] is 1.21 (inactive); in assay [3], 2.63 (inactive); in [4] it was 1.14 (inactive); in [5] it was 0.288 (inactive); in [6] it was 0.761 (inactive); in assay [7] it was 0.69. Further, the z-score was 1.45 (inactive) in assay [8], 1.29 (inactive) in [9] and 0.437 in [10]. For the same compound, the composite z-score in assay [2] is 0.157.
Consider `CCOC(=O)C[C@H]1[C@H](OC(=O)Cc2ccc3c(c2)OCO3)[C@@H](NC(=O)c2ccc(-c3ccccc3)cc2)c2cc(OCCCO)ccc2N1C(=O)c1ccc2ccccc2n1`, for which the z-score in [1] was 1.55 (inactive); in assay [3], 8.44 (active); in [4], 0.67 (inactive); in [5] it was -0.352 (inactive); in [6] it was -0.258 (inactive); in assay [7], 2.85. Besides, the z-score in assay [8] was -2.09 (inactive); in assay [9], -1.28 (inactive); in assay [10] it was -1.21. Further, in [2], the composite z-score was -0.0536.
On to `[N-]=[N+]=NCc1ccccc1C[C@@]1(C(=O)NCC(O)CO)N=C(c2ccc(OCCCO)cc2)O[C@@H]1c1ccccc1N=[N+]=[N-]` (stereo not given in full), for which the z-score in assay [1] was 0.458 (inactive); in assay [3], 30.8 (active); in assay [4] it was 28.7 (active); in assay [5], 1.29 (inactive); in assay [6] it was 7.41 (inactive); in assay [7], 0.345. Besides, the z-score was -0.00841 (inactive) in assay [8], 1.21 (inactive) in assay [9] and 0.427 in [10]. The compound further gave a composite z-score in assay [2] of 0.668.
As to `CN1C(=O)C2C=CC(C(O)c3ccc(I)cc3)N(N3CCCCC3)C2C1=O` (stereo not given), the z-score is -2.04 (inactive) in [1]; 4.08 (inactive) in assay [3]; 0.399 (inactive) in assay [4]; 1.33 (inactive) in assay [5]; 0.701 (inactive) in assay [6]; -1.04 in assay [7]. Also, the z-score in assay [8] is -0.229 (inactive); in [9] it was -2.14 (inactive); in assay [10] it was -1.63. The composite z-score in assay [2] was found to be 0.699.
As to `COc1ccc(C(=O)Nc2ccc(CN3C(=O)[C@@]4(O[C@@H](CC(=O)N5CCC[C@H]5CO)[C@H]([Si](C)(C)c5ccc(OC)cc5)[C@H]4C)c4ccccc43)cc2)cc1`, the z-score was 0.482 (inactive) in assay [1]; 5.52 (inactive) in assay [3]; 1.06 (inactive) in [4]; 0.146 (inactive) in assay [5]; 0.77 (inactive) in assay [6]; 0.363 in assay [7]. The z-score in assay [8] was 1.21 (inactive); in assay [9], 1.23 (inactive); in [10] it was 4.5. In assay [2], the composite z-score is 0.138.
On to `CC(C)(C)OC(=O)CC[C@@]1(C(=O)NCCN2CCOCC2)N=C(c2ccc(OCCCO)cc2)O[C@@H]1c1ccccc1N=[N+]=[N-]`, for which the z-score in [1] is 0.0974 (inactive); in assay [3], 31.4 (active); in [4] it was 28 (active); in assay [5] it was 3.73 (inactive); in assay [6], 5.67 (inactive); in [7] it was -0.249. Further, the z-score was -2.91 (inactive) in [8], 0.765 (inactive) in assay [9] and -1.73 in assay [10]. The compound further registered a composite z-score in assay [2] of 0.266.
